SF1 inhibitor: inhibitors of human SF-1, primary screen, cell-based, CHO-K1, Gal4-SF-1 LBD, luciferase luminescence. AID 525, 2006. inhibition, % at 10 µM. 65,000 compounds, 0.55% hits. CHO-K1 Gal4-SF-1 LBD luciferase reporter. Steroidogenic factor 1 (Homo sapiens), Q13285;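 active = inhibition above the mean inhibition of all tested compounds plus 3 SD, cut at about 48% in these data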;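 also: 0% = SF-1 transfected cells with DMSO and 100% = mock-transfected cells lacking SF-1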
Target sequence (Q13285 whole entry, looked up, the tested form may be a part): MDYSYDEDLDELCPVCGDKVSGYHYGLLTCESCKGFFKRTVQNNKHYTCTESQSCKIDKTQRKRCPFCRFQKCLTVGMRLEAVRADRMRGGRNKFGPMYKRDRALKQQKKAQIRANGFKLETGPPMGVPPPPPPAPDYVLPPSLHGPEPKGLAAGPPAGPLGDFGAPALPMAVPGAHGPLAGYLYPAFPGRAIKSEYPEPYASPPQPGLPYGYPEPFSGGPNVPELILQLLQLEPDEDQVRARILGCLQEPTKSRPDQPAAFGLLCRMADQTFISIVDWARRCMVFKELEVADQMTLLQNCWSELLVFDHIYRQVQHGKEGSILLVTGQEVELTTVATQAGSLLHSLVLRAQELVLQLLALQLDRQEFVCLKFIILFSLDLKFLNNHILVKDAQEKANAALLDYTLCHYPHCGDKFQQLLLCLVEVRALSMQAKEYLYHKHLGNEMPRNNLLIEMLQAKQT
Starred values were filed as active, the others as inactive. The sample as a whole holds a higher share of hits than the screen did.

SMILES | SF1 inhibitor
Cc1c(NC(=O)C(CC(=O)O)NCc2ccco2)c(=O)n(-c2ccccc2)n1C (configuration not stated) | -1
Clc1ccc(-n2ncc3c(NCc4cccs4)ncnc32)cc1 | -74
COc1ccc(C(NC(C)=O)c2ccc3cccnc3c2O)c(OC)c1 (configuration not stated) | 82*
CC(=O)Nc1ccc(SCC(=O)c2cc(C)n(Cc3cccs3)c2C)cc1 | 58*
CCN(CCCNC(=O)CC1Oc2ccc(C)cc2NC1=O)Cc1ccccc1 (configuration not stated) | -8
Cc1ccc(-c2cnc(NC(=O)CCC(=O)N3CCCCC3)n2C)cc1 | 65*
CCCCNC1C(CC)C(CCC)C(C#N)(C#N)C1(C#N)C#N (configuration not stated) | 22
CCCCNC(=O)c1nnn(-c2ccccc2)c1N | -67
Cc1nc(N2CCN(c3ccccc3)CC2)[nH]c(=O)c1Cc1cccc2ccccc12 | 52*
COc1ccc(-c2cc(C(=O)O)c(C)o2)cc1OC | 51*
O=C(CN(Cc1ccco1)C(=O)CNS(=O)(=O)c1ccc(F)cc1)NCCc1ccccc1 | -2
CCCCP(=O)(CCCC)c1ccccc1C(=O)O | -10
COCCn1c(C)cc(C(=O)COC(=O)c2n[nH]c3ccccc23)c1C | 67*
O=S(=O)(N1CCCCCC1)N1CCN(S(=O)(=O)N2CCOCC2)CC1 | -3
O=C(NCCN1CCN(c2ccccc2F)CC1)C1CC(=O)N(C2CCCC2)C1 (configuration not stated) | 5
COc1cc2c(C#N)c(N3CCc4ccccc4C3)nc(N)c2c(N)n1 | -8
CCOC(=O)c1[nH]nc(N)c1NC(=O)c1ccc(Cl)cc1Cl | -27
CCCc1nnc(SCc2ccc(OCC)cc2)n1N | 6
COc1ccc2c(c1)CCc1c(C(=O)NCCN3CCOCC3)noc1-2 | 3
CCOC(=O)C(NC(=O)c1ccccc1)(N1CCCC1=O)C(F)(F)F (configuration not stated) | 8
COc1cc(-c2nnc3sc(-c4cccs4)nn23)cc(OC)c1OC | 16
CCN1C(=O)CC(C(=O)NC)SC1=Nc1cc(Cl)c(O)c(Cl)c1 (configuration not stated) | 10
CCCn1c(C)cc(C(=O)CN2C(=O)c3ccccc3C2=O)c1C | -65
Cc1cc(N2CCN(c3nc4ccccc4s3)CC2)n2ncnc2n1 | 55*
COc1ccc2c(c1)[nH]c1c(N3CCN(Cc4ccc5c(c4)OCO5)CC3)ncnc12 | 74*
SMILES | SF1 inhibitor
O=C(Nc1ccc2c(c1)OCO2)C1COc2ccccc2O1 (configuration not stated) | -11
N#Cc1c(N2CCCC2)nc(N)c2c(N)nc(N3CCCC3)cc12 | -50
COC(=O)c1cn(C(C)C(=O)NCc2ccco2)c2ccccc12 (configuration not stated) | 13
CCOCC(=O)Nc1cccc(Br)c1 | -10
c1ccc(CCc2nc(-c3ccccn3)no2)cc1 | -35
CC(=O)N=C(N)Sc1nc2ccccc2[nH]1 | -98
COc1ccc(CCNc2c(C)c(C)nc3ncnn23)cc1 | 81*
COc1nc(OCCNC(=O)Nc2ccccc2)nc(N(C)C)n1 | 5
O=C(CCOc1ccccc1)Nc1ccc(S(=O)(=O)N2CCCC2)cc1 | -2
CSc1nnnn1CCn1nnnc1SC | 12
Cc1ccc(NC(=O)CS(=O)CC(=O)NCC2CCCO2)cc1 (configuration not stated) | 8
Cc1cc(-c2ccccc2)nc(N2CCC(C(=O)NC(C)C)CC2)n1 | -97
CCOC(=O)c1c(C)[nH]c(C(=O)COC(=O)C2CC2C)c1C (configuration not stated) | -54
CC(C)CC1NC(=O)N(CC(=O)c2ccc3c(c2)OCCO3)C1=O (configuration not stated) | -84
CCn1c(CNC(=O)c2ccc3c(c2)OCO3)nnc1SCC(=O)Nc1cc(C)ccc1OC | 4
C=CCN(C(=O)CCC(=O)Nc1cc(C)on1)C(C(=O)NC(C)(C)C)c1cccc(OC)c1OC (configuration not stated) | 6
CCOC(=O)CSc1nnc(CNC(=O)c2ccc(OC)cc2OC)n1-c1ccc(OC)cc1 | 14
CCCCC1CCC(c2nc(-c3ccccn3)no2)CC1 (configuration not stated) | -52
COc1cc(C2C(C#N)=C(N)Oc3cc(N(C)C)ccc32)cc2c1OCO2 (configuration not stated) | 59*
Cn1cc(C(=O)NCCN2CCN(c3ccccc3F)CC2)c2c3ccccc3n(C)c2c1=O | -5
Cc1cc(C)nc(SCCS(=O)Cc2ccc(Cl)cc2)n1 (configuration not stated) | -1
Cc1cnc(NC(=O)COc2ccccc2Cl)s1 | 60*
COc1ccc2c(c1)c(C(=O)CNc1nc(C)cs1)c(C)n2C | 6
O=C(c1ccc(NC2=NC3CS(=O)(=O)CC3S2)cc1)N1CCc2ccccc2C1 (configuration not stated) | 2
Cc1cc(C)n(-c2ccc3cccc(NS(C)(=O)=O)c3n2)n1 | 79*
SMILES | SF1 inhibitor
CC(C)CC(NC(=O)OC(C)(C)C)C(=O)NC(C(=O)N1CCCC1C(N)=O)C(C)C (configuration not stated) | 13
CN1CCN(c2ccc(NC(=O)c3ccc4c(c3)OCO4)cc2)CC1 | -61
Cc1ccc(O)c(C(=O)c2cnc3c(c2)CN(CCC(C)C)C(=O)N3)c1 | -18
COCCn1c(C)cc(C(=O)COC(=O)c2ccc3ncsc3c2)c1C | -52
CCOC(=O)c1sc(NC(=O)C2CC2)nc1C | -8
CN(C(=O)c1cnc2n(c1=O)CCS2)C1CCCCC1 | -1
Cc1c(NC(=O)CCC2CCCCC2)c(=O)n(-c2ccccc2)n1C | -10
CN(Cc1ccccc1)C(=O)CCCn1c(=O)[nH]c2cc(Cl)ccc2c1=O | -7
